Dicer processing – inhibitors of Dicer pre-microRNA processing, primary screen, biochemical, cat-ELCCA, chemiluminescence; Endoribonuclease Dicer (Homo sapiens), Q9UPY3; cat-ELCCA pre-miR-21 Dicer processing; stronger effect = higher value; z-score at 25 µM; actives 6% (n = 47,000); AID 1347074, 2019; in the data active = z-score above about 3, passing the limit was not always enough;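 note: higher signal means more uncleaved substrate so more Dicer inhibition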
Target sequence (Q9UPY3 whole entry, looked up): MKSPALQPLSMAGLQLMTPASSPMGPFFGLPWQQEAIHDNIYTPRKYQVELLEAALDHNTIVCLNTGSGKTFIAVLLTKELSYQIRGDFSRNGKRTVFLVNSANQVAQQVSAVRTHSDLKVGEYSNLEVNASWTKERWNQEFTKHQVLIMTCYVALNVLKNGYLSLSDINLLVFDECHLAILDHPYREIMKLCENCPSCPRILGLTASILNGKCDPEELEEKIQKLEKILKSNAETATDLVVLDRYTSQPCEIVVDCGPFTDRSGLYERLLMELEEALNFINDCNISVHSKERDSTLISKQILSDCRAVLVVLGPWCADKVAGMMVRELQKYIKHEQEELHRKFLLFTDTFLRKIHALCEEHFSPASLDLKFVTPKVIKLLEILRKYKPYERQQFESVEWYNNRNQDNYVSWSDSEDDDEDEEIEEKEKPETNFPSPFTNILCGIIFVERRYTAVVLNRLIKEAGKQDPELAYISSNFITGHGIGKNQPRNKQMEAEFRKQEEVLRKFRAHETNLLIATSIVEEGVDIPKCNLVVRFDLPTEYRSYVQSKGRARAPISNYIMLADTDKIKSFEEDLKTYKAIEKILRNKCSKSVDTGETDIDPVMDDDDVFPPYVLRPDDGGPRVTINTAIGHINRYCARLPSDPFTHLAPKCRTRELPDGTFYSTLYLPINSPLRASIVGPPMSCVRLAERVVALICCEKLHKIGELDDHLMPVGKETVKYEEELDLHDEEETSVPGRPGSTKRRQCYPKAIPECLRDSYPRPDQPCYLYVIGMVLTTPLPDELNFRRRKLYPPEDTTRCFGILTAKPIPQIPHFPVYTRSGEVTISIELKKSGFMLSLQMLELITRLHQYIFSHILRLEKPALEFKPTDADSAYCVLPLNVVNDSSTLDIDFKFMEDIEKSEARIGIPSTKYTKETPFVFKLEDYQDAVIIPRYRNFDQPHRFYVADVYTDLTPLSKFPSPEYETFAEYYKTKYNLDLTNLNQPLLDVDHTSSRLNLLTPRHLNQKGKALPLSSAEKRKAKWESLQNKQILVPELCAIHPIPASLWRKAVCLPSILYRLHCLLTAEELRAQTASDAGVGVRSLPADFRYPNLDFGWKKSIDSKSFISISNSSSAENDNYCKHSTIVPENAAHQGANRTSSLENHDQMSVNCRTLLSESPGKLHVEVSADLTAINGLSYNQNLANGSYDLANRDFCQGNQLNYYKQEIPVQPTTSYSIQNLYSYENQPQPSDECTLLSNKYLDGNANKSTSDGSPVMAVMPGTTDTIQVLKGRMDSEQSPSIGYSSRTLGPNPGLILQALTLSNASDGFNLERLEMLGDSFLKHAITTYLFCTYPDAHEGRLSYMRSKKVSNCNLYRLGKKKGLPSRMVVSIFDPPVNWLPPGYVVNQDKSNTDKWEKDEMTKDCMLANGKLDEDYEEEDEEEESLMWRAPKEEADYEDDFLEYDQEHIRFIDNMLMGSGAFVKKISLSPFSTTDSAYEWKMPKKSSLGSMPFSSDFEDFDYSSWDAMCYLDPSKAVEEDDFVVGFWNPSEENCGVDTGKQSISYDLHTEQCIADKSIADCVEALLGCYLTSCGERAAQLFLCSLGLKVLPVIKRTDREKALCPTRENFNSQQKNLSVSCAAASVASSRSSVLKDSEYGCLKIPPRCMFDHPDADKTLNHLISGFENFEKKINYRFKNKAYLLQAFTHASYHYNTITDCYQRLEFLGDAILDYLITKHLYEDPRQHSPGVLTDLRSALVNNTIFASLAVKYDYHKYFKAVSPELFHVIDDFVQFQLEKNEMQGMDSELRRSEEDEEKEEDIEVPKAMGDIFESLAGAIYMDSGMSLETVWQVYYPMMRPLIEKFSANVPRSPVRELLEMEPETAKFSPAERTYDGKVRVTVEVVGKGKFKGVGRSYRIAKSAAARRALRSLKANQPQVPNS
Numbers stand for hits. This is one part of a sample in which hits are shown more often than they occur.

For Cn1c(SCC(=O)c2ccc(Cl)cc2)nnc1SCC(=O)c1ccc(Cl)cc1 the results were Dicer processing inactive.
Screening S=C(NCc1csc2ccccc12)NCC1CC1 returned Dicer processing 4.
COc1ccc(-n2cnc3ccccc3c2=O)cc1 was read as Dicer processing inactive.
`C=CCN1C(=O)C2(/C(=C(/O)c3ccc(F)cc3)C(=O)C(=O)N2CCN(C)C)c2ccccc21` (centres undefined) gave Dicer processing 3.9.
For CCOc1ccc(S(=O)(=O)n2cnc3ccccc32)cc1 the results were Dicer processing 4.7.
`O=C(c1sc2cc(F)ccc2c1Cl)N1CCc2ccccc2C1` gave Dicer processing inactive.
For COC(=O)C1=C(C)NC2=C(C(=O)CC(C)(C)C2)C1c1ccccn1 (centres undefined) the results were Dicer processing inactive.
Screening Cc1c(Cl)cccc1NC(=S)NNC(=O)c1ccccc1Cl returned Dicer processing inactive.
`c1ccc2c(c1)c1ccccc1n2CN1CCCCC1` gave Dicer processing inactive.
`C/C(=N/OC(=O)c1ccsc1)c1oc(C)nc1C` gave Dicer processing inactive.
For Cc1noc(/C=C/c2ccc(OCc3ccsc3C#N)cc2)c1[N+](=O)[O-] the results were Dicer processing inactive.
`CCOC(=O)c1c(-c2ccc(F)cc2)csc1N` gave Dicer processing inactive.
Screening Cc1ccc(/C=C/c2nn3c(-c4ccco4)nnc3s2)cc1C returned Dicer processing inactive.
Screening Cc1c(C#N)c(Sc2n[nH]c(-c3cc(Cl)cc(Cl)c3)n2)nc2ccccc12 returned Dicer processing inactive.
Screening Cc1cc(NC(=O)c2cc(Cl)cc(Cl)c2)n(-c2ccccc2)n1 returned Dicer processing inactive.
`CN(C)/C=N/c1nc2ccc(F)cc2s1` gave Dicer processing inactive.
CC(=O)Nc1ccc(S(=O)(=O)NC2C(C)(C)C3CC[C@]2(C)C3)cc1 (some centres undefined) was read as Dicer processing inactive.
`Cn1cc([N+](=O)[O-])c(C(=O)Nc2ccc(Cl)cc2)n1` gave Dicer processing inactive.
Screening Nc1ncnc2nc(N3CCCC3)ncc12 returned Dicer processing inactive.
CCOC(=O)CSc1nc(C)c2ccccc2n1 was read as Dicer processing inactive.
`O=C(CN1C2=NCCCN2c2ccccc21)c1ccc(O)cc1` gave Dicer processing inactive.
For CCCNC(=O)NC1CCN(c2ncc(C(F)(F)F)cc2Cl)CC1 the results were Dicer processing inactive.
O=C(O)c1c(-c2ccccc2)nnc2ccccc12 was read as Dicer processing inactive.
For Cc1[nH]nc2c1C1=C(C(=O)CC(C)(C)C1)C(c1ccc(N(C)C)cc1)N2 (centres undefined) the results were Dicer processing inactive.
`Cc1ccc(C(O)c2cccnc2)o1` (centres undefined) gave Dicer processing inactive.
Screening CC(=O)O/N=C/c1ccc2c(c1)CCO2 returned Dicer processing inactive.
`CC1CN(C(=S)Nc2cccc3ccccc23)CC(C)O1` (centres undefined) gave Dicer processing inactive.
For CS(=O)c1sc(Cl)c2c1C(=O)CCC2 (centres undefined) the results were Dicer processing inactive.
For NC(=O)c1c(NC(=O)CSc2nnnn2-c2ccccc2)sc2c1CCC2 the results were Dicer processing inactive.
`S=c1[nH]nc(CSc2nc(-c3ccccc3)cn2-c2ccccc2)n1-c1ccccc1` gave Dicer processing inactive.
For CCOC(=O)C1(C)C(Br)=C(Nc2ccc(Cl)cc2)C(=O)N1c1ccccc1 (centres undefined) the results were Dicer processing inactive.
CN(C)c1ccc(/C=C2/OC(=S)NC2=S)cc1 was read as Dicer processing 3.4.
Screening Cc1c(C(=O)O)c2cc(NS(=O)(=O)c3cccs3)ccc2n1S(=O)(=O)c1cccs1 returned Dicer processing 7.47.
`COc1cc(C2N(Cc3ccc(N(C)C)cc3)CCCN2Cc2ccc(N(C)C)cc2)cc(OC)c1OC` gave Dicer processing inactive.
For CCOC(=O)c1cnc(C(F)(F)F)nc1Sc1n[nH]c(-c2cc(Cl)cc(Cl)c2)n1 the results were Dicer processing inactive.
Cc1ccc(C(=O)Nc2cnc3sc4ccccc4n3c2=O)cc1 was read as Dicer processing inactive.
Screening COc1ccc(O)c(C(=O)C2c3ccccc3C(=O)N2c2ccc(C)cc2)c1 (centres undefined) returned Dicer processing 8.
CCCn1c(Nc2nc3ccccc3n2C)nc2ccccc21 was read as Dicer processing 4.9.
Screening Cc1ccc(S(=O)(=O)N2CCC(CC3CCN(S(=O)(=O)c4ccc(C)cc4)CC3)CC2)cc1 returned Dicer processing inactive.
`N#CC(C(=O)c1ccccc1Cl)=C1SCCS1` gave Dicer processing inactive.
Screening CC(=O)Nc1ccc2c(c1)[n+](C)c(C)n2-c1ccccc1 returned Dicer processing inactive.
O=C(CSc1nc2ccccc2s1)Nc1ccc(Cl)cc1 was read as Dicer processing inactive.
`COC(=O)c1ccsc1NC(=O)c1ccc(C(F)(F)F)cc1` gave Dicer processing inactive.
Screening CCOC(=O)N/N=C(\C)c1ccccc1O returned Dicer processing inactive.
Screening Fc1cccc(CN2CCN(Cc3cccnc3)CC2)c1 returned Dicer processing inactive.
Screening Cc1ccc(NC(=S)Nc2ccc(C)cc2C)c(C)c1 returned Dicer processing inactive.
For CCCS(=O)(=O)c1cscc1NC=C(C(=O)OCC)C(=O)OCC the results were Dicer processing inactive.
O=C(c1ccccc1)c1ccc(-n2cccc2)c([N+](=O)[O-])c1 was read as Dicer processing inactive.
For CCN(CC)CCn1c(NCc2cccc(Br)c2)nc2ccccc21 the results were Dicer processing 3.9.
`O=C(O)CCC(=O)N1CCc2c([nH]c3ccccc23)C1C(F)(F)F` (centres undefined) gave Dicer processing inactive.
Screening O=C(NC1=NCCS1)c1cccs1 returned Dicer processing inactive.
`N=C(N)SCc1cc2ccccc2o1` gave Dicer processing 3.2.
Screening CCC(=O)Oc1c(C)cc(O)c2ccccc12 returned Dicer processing inactive.
Screening Cc1ccc(CN2C(=O)c3oc4ccc(Br)cc4c(=O)c3C2c2ccc(O)cc2)cc1 (centres undefined) returned Dicer processing inactive.
Screening CCOC(=O)Cc1csc(NS(=O)(=O)c2cc(C)c(Cl)cc2C)n1 returned Dicer processing inactive.
Screening C[C@]12CC=CCC1CCC1C2CC[C@](C)(C(=O)O)C1/C=C1/Nc2ccccc2C1=O (some centres undefined) returned Dicer processing 3.9.
`COC(=O)C1=C(C)O/C(=C2/C=CC=CN2)C(C)=C1` gave Dicer processing 3.1.
Screening CCCC(NC(=O)C(C)N)C(=O)O (centres undefined) returned Dicer processing inactive.
Cc1onc(-c2c(Cl)cccc2Cl)c1NC(=O)OCc1c(F)cccc1Cl was read as Dicer processing 4.
CCOC(=O)C1=C(C)N(c2ccc(Br)cc2)C(=O)C1 was read as Dicer processing 3.76.
CN1CCCC12NCCc1c2[nH]c2ccccc12 (centres undefined) was read as Dicer processing inactive.
C(=N\Nc1nc2ccccc2s1)/c1cccs1 was read as Dicer processing inactive.
`O=S(=O)(Nc1cccc2cccnc12)c1ccccc1` gave Dicer processing 7.72.
Screening Cc1nnsc1-c1nc2cccc(C)c2c(=O)o1 returned Dicer processing 3.4.
